The results in this text go back to the supplement of paper PMC6555819.

In the first assay the test system is RARb homodimer (NR concentration 270 nM). Nature of the assay: PBM binding z-score (relative to random genomic background probes); higher = stronger binding; sequences stand for … in GC…GCGATTGACAGCGTAGAATGAAGG
The method in brief: (§1)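 Ligand-free nuclear receptor dimers were bound for 1 h to custom Agilent 4×180K protein-binding microarrays. Detection used antibodies against each partner (one per run). Binding z-scores rest on regression-normalized fluorescence, with random background probes as the reference.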
The sequence CCTACTGGGCCATTCAGAGGTAATTGATCATATG displayed a PBM binding z-score of -0.0878.
The same measure, in the same setting: the value for TCAATTAGTTGATTAGGGCAACCGAAACAGCGGA was 0.454; that for GCTTGTAGGTCAAGGTTAAGAAAGACTAAGCTAA was 3.22.
On the same count and under the same terms, the value for CCGAGTAGGTTATGGTGCATTCAGGCAACGGTGA was 1.06; that for ACACGGAGGACAAAGGTCAGAGCTACGCCAGTGA was 4.59; that for GCTTATAGGTAATACAAGGTGAAAGTCCGATTGT was 1.05.
TGATTGAGGTTATAAGATCAGGGAACGTTGCAAA registered a PBM binding z-score of 0.293.
Still for that read-out and setting: the value for GTACCAAGGTGAATAGGTCGTTAATGAGTAGGCG was 1.88.
Sequence TCTATTAGTTGATTACGGCAACCGAAACAGCGGA registered a PBM binding z-score of -0.0417.
The sequence AGTCAAAGTTCATCTAGATAACGTAAGATATGCT had a PBM binding z-score of 3.87.
Still for that read-out and setting: the result for AGAATGAGGTTACCAAAGATCAGGGCAACGCTTG reads 1.97; that for TCTAGTTGGTCAGAGGTCACACACTCGAAATGCG, 4.5; that for ATCGAAAGGTCGAGGGTGAGTATACCCACCCGAA, 2.59.
TAGCCTTGGTCATGCGGGCCAGTATAGTGTCGGC gave a PBM binding z-score of -0.234.
The same measure, in the same setting: the result for TATATAGGGTCAAAGGCCAGAGTACGAATGTCGA reads 3.73.
On the same count and under the same terms, the value for ATCTCTTGGTAAAAGTTCAGTGAATCCCGAGGAT was 2.43; that for GCCACTGGGGCAAAGCAGGTTACCATAAGGTTGG was 1.08.

In a further assay the test system is RARg:RXRa (NR concentration 270 nM, RXRa partner concentration 90 nM). Described as above. The method in brief: as §1
For the sequence TCATATAGGTAAAGGTGAAAGCCGAACGATATGA, the PBM binding z-score was found to be 1.44.
Regarding ATATGTAGGTTACAACCGGGTCATTCAGGCTATG, the PBM binding z-score turned out to be 3.92.
The same measure, in the same setting: the result for CCTAGTCGGTCAAGGTCACACACGCTATAGGTAC reads 5.15; that for CCTACTGGGCCAAAGTCATTGATCAGTCAAAGCA, -0.124; that for CCTCGGAGGACAACAGGAGGTCAGAACTGCCAGA, 3.23.
Same read-out and setting: the value for GCTCGGAGGTCAAGGTCAGAGCTTTGTCCGTAGA was 7.02; that for ACTAGCAGGCCAAGGGTCACTCAGGATTAGTCCG was 4.35; that for ATCGATAGGTCGTGAGGTGAGTATACAGAAAGGC was 2.16.
Same read-out and setting: the result for CAAACTAGGTCAAAGGTCAAAGTCGAGCCAACCA reads 8.83; that for CCAGACAGGTGAATGGTAACTCAGTCTGGTACGC, 0.0397.
For the sequence TGAATGAGGTTATAAGATCATGGAACGTTGCAAA, the PBM binding z-score stood at 1.76.
In turn, TCTCGGAGGACACGAAGGTCAGAGCATTCCAGAG gave a PBM binding z-score of 3.22.
For GCTAGTTGGTCAGTAAAAGGACACACACCGGTCG, the PBM binding z-score was 1.15.
Same read-out and setting: the value for TAGCCTAGGTCATCGGGCCAGTATAGTACGCATC was 4.32; that for CGAACTAGATCATTGACAGGACAGTGAATAGTAA was 0.201; that for TCTATTAGTTGATGGGCAACCGACGAGTCCGTTT was -0.125.
CGAACTAGGTCATTGACAGGACAGTCAATAGTAA had a PBM binding z-score of 4.51.
In the case of CGAACAAGGTCAAGGACAGTGAATCTCCGCACGC, the PBM binding z-score is 6.08.
The same measure, in the same setting: the result for TCTCGGAGGACACGAAAGGTCAGAGCTCGACATC reads 4.97; that for TCTGCTAGGTCAACGATGGTCAGCTACTCTGCTA, 4.25; that for ATCTCTAGGTAAGACCCAGTTCAGTGAAGAACGC, 0.282.
On the same count and under the same terms, the value for GCTTGTAGATCAAAGTTAAGAAAGACTAAGCTAA was -0.501; that for CCTACTGGGCCATTCAGAGGTAATTGATCATATG was 0.0655.
The sequence TCAATTAGTTGATTAGGGCAACCGAAACAGCGGA registered a PBM binding z-score of 0.298.
GCTTGTAGGTCAAGGTTAAGAAAGACTAAGCTAA: the PBM binding z-score was 4.98.
The sequence CCGAGTAGGTTATGGTGCATTCAGGCAACGGTGA yielded a PBM binding z-score of 0.337.
The same measure, in the same setting: the result for ACACGGAGGACAAAGGTCAGAGCTACGCCAGTGA reads 6.1; that for GCTTATAGGTAATACAAGGTGAAAGTCCGATTGT, 0.63; that for TGATTGAGGTTATAAGATCAGGGAACGTTGCAAA, 1.55.
As to GTACCAAGGTGAATAGGTCGTTAATGAGTAGGCG, the PBM binding z-score worked out at 2.4.
As for TCTATTAGTTGATTACGGCAACCGAAACAGCGGA, the PBM binding z-score was 0.252.
With AGTCAAAGTTCATCTAGATAACGTAAGATATGCT, the PBM binding z-score came to 5.31.
Same read-out and setting: the result for AGAATGAGGTTACCAAAGATCAGGGCAACGCTTG reads 2.24; that for TCTAGTTGGTCAGAGGTCACACACTCGAAATGCG, 6.07; that for ATCGAAAGGTCGAGGGTGAGTATACCCACCCGAA, 4.14.
The same measure, in the same setting: the result for TAGCCTTGGTCATGCGGGCCAGTATAGTGTCGGC reads -0.0381; that for TATATAGGGTCAAAGGCCAGAGTACGAATGTCGA, 5.52.
For ATCTCTTGGTAAAAGTTCAGTGAATCCCGAGGAT, the PBM binding z-score was 1.43.
Consider GCCACTGGGGCAAAGCAGGTTACCATAAGGTTGG, for which the PBM binding z-score came to 0.357.

For another assay, the system named is RARg homodimer (NR concentration 270 nM). Described as above. The method in brief: as §1
Sequence TCATATAGGTAAAGGTGAAAGCCGAACGATATGA came in with a PBM binding z-score of 1.18.
Same read-out and setting: the value for ATATGTAGGTTACAACCGGGTCATTCAGGCTATG was 2.19; that for CCTAGTCGGTCAAGGTCACACACGCTATAGGTAC was 5.64.
The same measure, in the same setting: the value for CCTACTGGGCCAAAGTCATTGATCAGTCAAAGCA was -0.109.
On the same count and under the same terms, the result for CCTCGGAGGACAACAGGAGGTCAGAACTGCCAGA reads 3.05; that for GCTCGGAGGTCAAGGTCAGAGCTTTGTCCGTAGA, 7.59.
The sequence ACTAGCAGGCCAAGGGTCACTCAGGATTAGTCCG registered a PBM binding z-score of 3.59.
Turning to ATCGATAGGTCGTGAGGTGAGTATACAGAAAGGC, the PBM binding z-score was 1.84.
Sequence CAAACTAGGTCAAAGGTCAAAGTCGAGCCAACCA returned a PBM binding z-score of 7.42.
Same read-out and setting: the value for CCAGACAGGTGAATGGTAACTCAGTCTGGTACGC was 0.189; that for TGAATGAGGTTATAAGATCATGGAACGTTGCAAA was 0.935.
The same measure, in the same setting: the value for TCTCGGAGGACACGAAGGTCAGAGCATTCCAGAG was 4.02; that for GCTAGTTGGTCAGTAAAAGGACACACACCGGTCG was 1.73.
The same measure, in the same setting: the value for TAGCCTAGGTCATCGGGCCAGTATAGTACGCATC was 4.38; that for CGAACTAGATCATTGACAGGACAGTGAATAGTAA was 0.25.
Consider TCTATTAGTTGATGGGCAACCGACGAGTCCGTTT, for which the PBM binding z-score is -0.0889.
CGAACTAGGTCATTGACAGGACAGTCAATAGTAA registered a PBM binding z-score of 4.14.
On the same count and under the same terms, the value for CGAACAAGGTCAAGGACAGTGAATCTCCGCACGC was 6.35.
On the same count and under the same terms, the value for TCTCGGAGGACACGAAAGGTCAGAGCTCGACATC was 5.83; that for TCTGCTAGGTCAACGATGGTCAGCTACTCTGCTA was 5.24.
The same measure, in the same setting: the result for ATCTCTAGGTAAGACCCAGTTCAGTGAAGAACGC reads 0.0331; that for GCTTGTAGATCAAAGTTAAGAAAGACTAAGCTAA, -0.292; that for CCTACTGGGCCATTCAGAGGTAATTGATCATATG, 0.162.
The sequence TCAATTAGTTGATTAGGGCAACCGAAACAGCGGA gave a PBM binding z-score of 0.178.
For the sequence GCTTGTAGGTCAAGGTTAAGAAAGACTAAGCTAA, the PBM binding z-score was found to be 5.18.
Same read-out and setting: the value for CCGAGTAGGTTATGGTGCATTCAGGCAACGGTGA was 0.381; that for ACACGGAGGACAAAGGTCAGAGCTACGCCAGTGA was 5.24; that for GCTTATAGGTAATACAAGGTGAAAGTCCGATTGT was 0.649.
TGATTGAGGTTATAAGATCAGGGAACGTTGCAAA had a PBM binding z-score of 1.13.
The sequence GTACCAAGGTGAATAGGTCGTTAATGAGTAGGCG yielded a PBM binding z-score of 1.37.
The same measure, in the same setting: the value for TCTATTAGTTGATTACGGCAACCGAAACAGCGGA was 0.426; that for AGTCAAAGTTCATCTAGATAACGTAAGATATGCT was 5.67; that for AGAATGAGGTTACCAAAGATCAGGGCAACGCTTG was 1.97.
On the same count and under the same terms, the result for TCTAGTTGGTCAGAGGTCACACACTCGAAATGCG reads 5.24; that for ATCGAAAGGTCGAGGGTGAGTATACCCACCCGAA, 4.24; that for TAGCCTTGGTCATGCGGGCCAGTATAGTGTCGGC, 0.129.
TATATAGGGTCAAAGGCCAGAGTACGAATGTCGA displayed a PBM binding z-score of 5.07.
Same read-out and setting: the result for ATCTCTTGGTAAAAGTTCAGTGAATCCCGAGGAT reads 1.95; that for GCCACTGGGGCAAAGCAGGTTACCATAAGGTTGG, 0.651.
